How the values were obtained:
[1] = molecular target: Tyrosine-protein kinase CSK (Homo sapiens) (UniProt P41240); settings: at 1 µM;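 further: each value is an averaged inhibition reading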
[2] = molecular target: T1, Discoidin domain-containing receptor 2 (Homo sapiens) (UniProt Q16832); settings: at 0.1 µM
T1 sequence (whole entry): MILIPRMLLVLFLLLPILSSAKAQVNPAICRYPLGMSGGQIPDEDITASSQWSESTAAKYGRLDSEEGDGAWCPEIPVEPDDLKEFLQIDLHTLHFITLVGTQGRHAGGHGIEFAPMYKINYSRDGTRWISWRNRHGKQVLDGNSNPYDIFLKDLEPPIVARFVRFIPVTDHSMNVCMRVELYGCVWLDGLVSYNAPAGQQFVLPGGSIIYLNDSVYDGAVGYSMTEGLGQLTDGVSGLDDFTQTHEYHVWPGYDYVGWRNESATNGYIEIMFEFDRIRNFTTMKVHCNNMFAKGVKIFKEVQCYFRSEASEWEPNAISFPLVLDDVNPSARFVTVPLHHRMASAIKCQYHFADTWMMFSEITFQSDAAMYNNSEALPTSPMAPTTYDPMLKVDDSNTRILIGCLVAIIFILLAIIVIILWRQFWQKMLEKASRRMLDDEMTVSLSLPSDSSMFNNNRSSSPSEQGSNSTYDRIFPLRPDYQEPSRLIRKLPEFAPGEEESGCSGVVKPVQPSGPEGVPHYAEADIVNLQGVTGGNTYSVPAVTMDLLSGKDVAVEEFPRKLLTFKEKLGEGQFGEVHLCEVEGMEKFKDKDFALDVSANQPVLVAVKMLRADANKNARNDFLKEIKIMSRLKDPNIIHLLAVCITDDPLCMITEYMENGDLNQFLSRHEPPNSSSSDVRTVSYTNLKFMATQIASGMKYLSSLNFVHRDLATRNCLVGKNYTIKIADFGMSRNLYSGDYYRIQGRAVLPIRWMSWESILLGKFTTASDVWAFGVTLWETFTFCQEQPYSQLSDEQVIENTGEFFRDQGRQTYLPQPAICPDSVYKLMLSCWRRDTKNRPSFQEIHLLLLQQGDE

[3] = molecular target: T1, Discoidin domain-containing receptor 2 (Homo sapiens); settings: at 1 µM
[4] = molecular target: Epidermal growth factor receptor (Homo sapiens) (UniProt P00533); settings: at 0.1 µM
[5] = molecular target: Epidermal growth factor receptor (Homo sapiens) (UniProt P00533); settings: at 1 µM
[6] = system: Epidermal growth factor receptor (Homo sapiens), P00533 [L858R]; settings: at 0.1 µM
[7] = system: Epidermal growth factor receptor (Homo sapiens), P00533 [L858R]; settings: at 1 µM
[8] = system: Epidermal growth factor receptor (Homo sapiens), P00533 [L861Q]; settings: at 0.1 µM
[9] = system: Epidermal growth factor receptor (Homo sapiens), P00533 [L861Q]; settings: at 1 µM
[10] = system: Epidermal growth factor receptor (Homo sapiens), P00533 [T790M]; settings: at 0.1 µM
[11] = system: Epidermal growth factor receptor (Homo sapiens), P00533 [T790M]; settings: at 1 µM
[12] = system: Epidermal growth factor receptor (Homo sapiens), P00533 [L858R,T790M]; settings: at 0.1 µM
[13] = system: Epidermal growth factor receptor (Homo sapiens), P00533 [L858R,T790M]; settings: at 1 µM
[14] = molecular target: Ephrin type-A receptor 2 (Homo sapiens) (UniProt P29317); settings: at 0.1 µM
[15] = molecular target: Ephrin type-A receptor 2 (Homo sapiens) (UniProt P29317); settings: at 1 µM
[16] = molecular target: T2, Ephrin type-A receptor 3 (Homo sapiens) (UniProt P29320); settings: at 0.1 µM
T2 sequence (whole entry): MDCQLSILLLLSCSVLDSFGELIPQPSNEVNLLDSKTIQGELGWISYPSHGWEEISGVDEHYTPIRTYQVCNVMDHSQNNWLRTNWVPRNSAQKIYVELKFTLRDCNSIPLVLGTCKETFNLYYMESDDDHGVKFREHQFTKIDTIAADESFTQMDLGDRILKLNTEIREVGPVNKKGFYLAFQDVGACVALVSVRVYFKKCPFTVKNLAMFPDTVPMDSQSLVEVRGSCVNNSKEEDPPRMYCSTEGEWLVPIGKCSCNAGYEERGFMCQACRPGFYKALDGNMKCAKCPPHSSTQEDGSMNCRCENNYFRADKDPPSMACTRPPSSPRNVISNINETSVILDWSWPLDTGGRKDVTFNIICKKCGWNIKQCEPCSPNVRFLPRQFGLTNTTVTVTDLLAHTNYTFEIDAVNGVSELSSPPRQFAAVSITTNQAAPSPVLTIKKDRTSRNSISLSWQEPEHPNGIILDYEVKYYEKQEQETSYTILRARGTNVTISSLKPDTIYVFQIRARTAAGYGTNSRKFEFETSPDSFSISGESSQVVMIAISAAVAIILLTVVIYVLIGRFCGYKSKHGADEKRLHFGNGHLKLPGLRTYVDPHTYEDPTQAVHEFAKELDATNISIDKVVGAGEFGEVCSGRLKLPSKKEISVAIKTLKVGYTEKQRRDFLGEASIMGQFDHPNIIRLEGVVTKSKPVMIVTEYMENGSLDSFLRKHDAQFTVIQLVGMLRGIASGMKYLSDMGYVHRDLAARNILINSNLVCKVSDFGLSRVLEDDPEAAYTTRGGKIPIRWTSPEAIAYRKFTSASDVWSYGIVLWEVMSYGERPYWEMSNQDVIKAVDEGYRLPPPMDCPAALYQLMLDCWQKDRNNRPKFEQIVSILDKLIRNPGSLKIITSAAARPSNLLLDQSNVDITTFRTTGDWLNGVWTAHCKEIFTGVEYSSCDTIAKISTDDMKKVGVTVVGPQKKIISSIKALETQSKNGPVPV

[17] = molecular target: T2, Ephrin type-A receptor 3 (Homo sapiens); settings: at 1 µM
[18] = molecular target: Ephrin type-A receptor 4 (Homo sapiens) (UniProt P54764); settings: at 0.1 µM
[19] = molecular target: Ephrin type-A receptor 4 (Homo sapiens) (UniProt P54764); settings: at 1 µM
[20] = molecular target: T3, Ephrin type-B receptor 2 (Homo sapiens) (UniProt P29323); settings: at 0.1 µM;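 further: reported as mean inhibition of EPHB2, from the GSK PKIS dataset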
T3 sequence (whole entry): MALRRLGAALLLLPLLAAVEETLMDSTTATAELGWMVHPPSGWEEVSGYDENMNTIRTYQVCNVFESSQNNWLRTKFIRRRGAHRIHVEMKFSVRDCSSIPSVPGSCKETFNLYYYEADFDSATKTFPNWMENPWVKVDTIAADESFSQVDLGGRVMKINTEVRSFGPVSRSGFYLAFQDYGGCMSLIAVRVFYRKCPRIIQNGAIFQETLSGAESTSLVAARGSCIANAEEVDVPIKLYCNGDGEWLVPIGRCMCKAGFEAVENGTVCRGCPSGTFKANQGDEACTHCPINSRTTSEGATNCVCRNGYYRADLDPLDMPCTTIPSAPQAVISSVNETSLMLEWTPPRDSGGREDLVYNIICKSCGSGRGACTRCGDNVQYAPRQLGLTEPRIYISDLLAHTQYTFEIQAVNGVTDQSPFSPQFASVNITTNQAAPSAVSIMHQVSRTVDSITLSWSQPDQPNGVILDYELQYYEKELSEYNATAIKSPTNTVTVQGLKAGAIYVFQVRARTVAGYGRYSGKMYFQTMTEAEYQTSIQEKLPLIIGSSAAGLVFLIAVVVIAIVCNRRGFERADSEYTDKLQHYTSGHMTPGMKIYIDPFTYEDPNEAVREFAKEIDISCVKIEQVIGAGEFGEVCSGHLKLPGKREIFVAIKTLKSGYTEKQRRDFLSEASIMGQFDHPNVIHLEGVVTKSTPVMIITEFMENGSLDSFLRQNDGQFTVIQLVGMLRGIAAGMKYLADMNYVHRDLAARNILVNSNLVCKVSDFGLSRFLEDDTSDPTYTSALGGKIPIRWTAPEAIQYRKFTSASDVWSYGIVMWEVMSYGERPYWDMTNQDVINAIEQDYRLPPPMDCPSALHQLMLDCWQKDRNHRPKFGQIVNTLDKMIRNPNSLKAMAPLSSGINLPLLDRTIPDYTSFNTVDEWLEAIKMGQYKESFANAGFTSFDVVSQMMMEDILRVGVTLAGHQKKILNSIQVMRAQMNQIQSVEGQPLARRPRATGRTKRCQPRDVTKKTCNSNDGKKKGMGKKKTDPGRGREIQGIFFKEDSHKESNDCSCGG

Sequence of Ephrin type-A receptor 4 (Homo sapiens) (P54764 whole entry): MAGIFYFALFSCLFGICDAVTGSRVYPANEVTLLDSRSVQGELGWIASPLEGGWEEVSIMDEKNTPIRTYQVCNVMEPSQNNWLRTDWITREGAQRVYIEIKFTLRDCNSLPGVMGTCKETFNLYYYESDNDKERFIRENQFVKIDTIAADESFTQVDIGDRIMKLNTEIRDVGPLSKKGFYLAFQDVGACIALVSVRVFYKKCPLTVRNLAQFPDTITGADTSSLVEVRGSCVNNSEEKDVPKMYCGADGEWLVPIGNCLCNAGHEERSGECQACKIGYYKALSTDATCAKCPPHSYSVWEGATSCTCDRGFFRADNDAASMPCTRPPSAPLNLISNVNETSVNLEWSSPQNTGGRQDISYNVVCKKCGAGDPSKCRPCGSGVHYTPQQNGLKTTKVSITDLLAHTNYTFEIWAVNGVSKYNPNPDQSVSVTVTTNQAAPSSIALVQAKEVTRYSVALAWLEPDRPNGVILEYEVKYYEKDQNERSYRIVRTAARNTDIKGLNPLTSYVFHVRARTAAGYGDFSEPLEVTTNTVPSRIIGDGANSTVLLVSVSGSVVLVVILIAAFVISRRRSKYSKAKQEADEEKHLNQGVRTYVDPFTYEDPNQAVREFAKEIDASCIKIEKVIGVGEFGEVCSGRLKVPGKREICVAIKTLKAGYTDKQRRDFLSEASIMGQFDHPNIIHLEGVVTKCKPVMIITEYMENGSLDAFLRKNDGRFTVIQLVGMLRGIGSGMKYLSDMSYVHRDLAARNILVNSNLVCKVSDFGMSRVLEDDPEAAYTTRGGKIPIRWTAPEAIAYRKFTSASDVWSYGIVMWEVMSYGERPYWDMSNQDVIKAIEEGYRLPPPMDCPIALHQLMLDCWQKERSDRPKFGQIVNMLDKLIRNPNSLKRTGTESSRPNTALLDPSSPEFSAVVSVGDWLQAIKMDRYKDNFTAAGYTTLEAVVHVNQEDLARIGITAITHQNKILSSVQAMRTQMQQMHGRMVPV
Sequence of Epidermal growth factor receptor (Homo sapiens), P00533 [T790M] (P00533 whole entry T790M): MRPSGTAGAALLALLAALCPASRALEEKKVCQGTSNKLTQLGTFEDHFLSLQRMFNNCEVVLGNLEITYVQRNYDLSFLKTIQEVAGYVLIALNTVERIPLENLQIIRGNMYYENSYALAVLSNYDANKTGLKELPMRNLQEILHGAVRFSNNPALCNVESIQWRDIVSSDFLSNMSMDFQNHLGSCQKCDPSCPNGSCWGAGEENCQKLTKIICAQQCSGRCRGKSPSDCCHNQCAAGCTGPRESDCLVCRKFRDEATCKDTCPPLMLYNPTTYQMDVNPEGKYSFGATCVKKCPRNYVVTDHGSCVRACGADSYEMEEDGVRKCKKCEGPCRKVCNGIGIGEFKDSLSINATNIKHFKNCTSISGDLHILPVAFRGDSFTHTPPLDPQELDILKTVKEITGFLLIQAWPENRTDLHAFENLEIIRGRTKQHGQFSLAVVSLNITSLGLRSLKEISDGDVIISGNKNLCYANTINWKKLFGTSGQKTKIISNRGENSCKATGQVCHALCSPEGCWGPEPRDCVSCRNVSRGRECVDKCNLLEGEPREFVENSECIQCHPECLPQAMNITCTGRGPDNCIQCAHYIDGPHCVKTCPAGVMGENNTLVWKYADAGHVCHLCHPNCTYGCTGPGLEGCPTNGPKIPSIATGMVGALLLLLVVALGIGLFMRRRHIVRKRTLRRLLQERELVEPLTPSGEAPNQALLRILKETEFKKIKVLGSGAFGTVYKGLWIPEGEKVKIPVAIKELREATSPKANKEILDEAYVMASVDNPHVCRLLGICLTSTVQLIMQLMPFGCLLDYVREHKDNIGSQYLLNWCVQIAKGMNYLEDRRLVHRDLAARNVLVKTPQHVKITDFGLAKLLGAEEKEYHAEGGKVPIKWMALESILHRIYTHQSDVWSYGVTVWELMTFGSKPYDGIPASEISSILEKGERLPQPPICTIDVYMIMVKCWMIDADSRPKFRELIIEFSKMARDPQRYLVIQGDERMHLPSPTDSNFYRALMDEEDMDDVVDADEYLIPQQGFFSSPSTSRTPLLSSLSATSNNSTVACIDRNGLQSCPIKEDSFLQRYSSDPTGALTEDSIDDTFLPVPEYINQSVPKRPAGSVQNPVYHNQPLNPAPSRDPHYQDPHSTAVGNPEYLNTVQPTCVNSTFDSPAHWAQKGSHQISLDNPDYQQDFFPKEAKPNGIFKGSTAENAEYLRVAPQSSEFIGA
Sequence of Epidermal growth factor receptor (Homo sapiens), P00533 [L858R] (P00533 whole entry L858R): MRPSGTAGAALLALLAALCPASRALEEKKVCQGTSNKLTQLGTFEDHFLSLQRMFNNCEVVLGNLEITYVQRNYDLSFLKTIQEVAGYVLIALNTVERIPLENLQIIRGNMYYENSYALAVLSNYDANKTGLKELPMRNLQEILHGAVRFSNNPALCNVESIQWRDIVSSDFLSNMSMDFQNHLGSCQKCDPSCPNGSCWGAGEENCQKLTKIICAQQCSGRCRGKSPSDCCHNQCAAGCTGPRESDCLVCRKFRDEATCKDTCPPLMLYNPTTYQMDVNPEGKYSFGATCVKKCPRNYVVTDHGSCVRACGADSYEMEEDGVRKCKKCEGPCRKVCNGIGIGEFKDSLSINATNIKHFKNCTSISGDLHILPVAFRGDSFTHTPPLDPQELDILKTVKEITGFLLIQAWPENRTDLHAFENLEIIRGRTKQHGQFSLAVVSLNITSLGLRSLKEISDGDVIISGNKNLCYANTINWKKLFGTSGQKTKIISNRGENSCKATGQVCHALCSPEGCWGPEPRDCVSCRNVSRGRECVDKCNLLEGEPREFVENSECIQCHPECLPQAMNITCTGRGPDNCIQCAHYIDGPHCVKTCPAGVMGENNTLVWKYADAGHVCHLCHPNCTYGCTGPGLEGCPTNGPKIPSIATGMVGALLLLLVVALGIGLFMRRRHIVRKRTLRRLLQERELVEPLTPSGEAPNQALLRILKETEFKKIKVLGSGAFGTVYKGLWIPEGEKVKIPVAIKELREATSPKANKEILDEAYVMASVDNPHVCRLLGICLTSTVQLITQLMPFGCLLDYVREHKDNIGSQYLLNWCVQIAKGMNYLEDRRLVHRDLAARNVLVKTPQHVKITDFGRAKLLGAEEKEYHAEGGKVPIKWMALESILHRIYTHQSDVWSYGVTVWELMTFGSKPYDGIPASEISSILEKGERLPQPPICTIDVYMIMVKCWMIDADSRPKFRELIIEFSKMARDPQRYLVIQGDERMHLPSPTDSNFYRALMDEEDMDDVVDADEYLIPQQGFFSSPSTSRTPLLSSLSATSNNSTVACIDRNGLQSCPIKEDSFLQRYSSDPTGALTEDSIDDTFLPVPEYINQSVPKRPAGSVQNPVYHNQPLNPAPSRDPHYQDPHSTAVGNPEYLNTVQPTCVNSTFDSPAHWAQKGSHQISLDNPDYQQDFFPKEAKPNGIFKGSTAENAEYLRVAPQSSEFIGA
Sequence of Ephrin type-A receptor 2 (Homo sapiens) (P29317 whole entry): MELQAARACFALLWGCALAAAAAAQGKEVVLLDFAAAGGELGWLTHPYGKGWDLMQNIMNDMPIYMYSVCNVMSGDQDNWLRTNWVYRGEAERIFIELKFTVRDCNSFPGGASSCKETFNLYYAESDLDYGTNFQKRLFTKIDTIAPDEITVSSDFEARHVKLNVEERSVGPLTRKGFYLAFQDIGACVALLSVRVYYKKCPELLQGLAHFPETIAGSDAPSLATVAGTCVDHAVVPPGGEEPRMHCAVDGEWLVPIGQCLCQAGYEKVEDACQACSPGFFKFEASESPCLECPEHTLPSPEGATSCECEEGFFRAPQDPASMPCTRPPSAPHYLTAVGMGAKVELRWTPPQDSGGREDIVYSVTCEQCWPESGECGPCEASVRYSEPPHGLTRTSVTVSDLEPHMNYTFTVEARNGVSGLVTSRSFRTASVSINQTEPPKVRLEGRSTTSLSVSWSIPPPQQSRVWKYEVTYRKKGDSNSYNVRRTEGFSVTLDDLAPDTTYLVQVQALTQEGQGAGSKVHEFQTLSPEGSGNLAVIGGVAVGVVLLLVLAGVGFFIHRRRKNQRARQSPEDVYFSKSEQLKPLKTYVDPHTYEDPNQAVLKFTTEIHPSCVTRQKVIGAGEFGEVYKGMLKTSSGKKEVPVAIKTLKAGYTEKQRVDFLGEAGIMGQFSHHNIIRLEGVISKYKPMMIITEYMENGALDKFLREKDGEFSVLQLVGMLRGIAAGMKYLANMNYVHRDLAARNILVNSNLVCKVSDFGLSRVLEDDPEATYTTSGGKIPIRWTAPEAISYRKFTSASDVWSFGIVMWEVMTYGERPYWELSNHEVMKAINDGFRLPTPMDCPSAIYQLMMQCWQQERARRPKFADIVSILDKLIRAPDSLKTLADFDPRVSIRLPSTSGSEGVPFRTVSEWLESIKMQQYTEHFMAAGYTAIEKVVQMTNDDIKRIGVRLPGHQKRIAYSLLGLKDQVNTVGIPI
Sequence of Tyrosine-protein kinase CSK (Homo sapiens) (P41240 2-450 limits assumed): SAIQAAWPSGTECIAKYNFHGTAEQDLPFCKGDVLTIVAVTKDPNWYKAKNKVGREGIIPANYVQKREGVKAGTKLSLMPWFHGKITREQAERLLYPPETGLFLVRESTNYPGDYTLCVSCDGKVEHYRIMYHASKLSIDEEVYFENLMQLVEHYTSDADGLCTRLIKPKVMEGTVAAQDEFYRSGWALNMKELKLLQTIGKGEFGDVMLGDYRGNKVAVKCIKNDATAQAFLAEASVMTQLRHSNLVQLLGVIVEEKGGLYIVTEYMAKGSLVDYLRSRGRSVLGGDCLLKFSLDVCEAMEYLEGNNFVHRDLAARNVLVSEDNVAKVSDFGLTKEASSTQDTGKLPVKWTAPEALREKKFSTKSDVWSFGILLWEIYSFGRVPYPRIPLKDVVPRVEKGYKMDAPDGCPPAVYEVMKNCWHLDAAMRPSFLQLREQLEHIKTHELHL

SMILES	inhibition [1]	inhibition [2]	inhibition [3]	inhibition [4]	inhibition [5]	inhibition [6]	inhibition [7]	inhibition [8]	inhibition [9]	inhibition [10]	inhibition [11]	inhibition [12]	inhibition [13]	inhibition [14]	inhibition [15]	inhibition [16]	inhibition [17]	inhibition [18]	inhibition [19]	inhibition [20]
O=C(NCC1CC1)c1ccc(-c2cccc(C(=O)NC3CC3)c2)cc1	-3.57%	4.92%	7.61%	1.39%	0.85%	2.42%	-2.6%	-0.16%	-2.26%	0.88%	-1.31%	-1.91%	3.8%	2.47%	1.67%	2.75%	4.67%	4.89%	-0.51%	6.78%
NC(=O)Cc1ccccc1Oc1nccc(-c2c(-c3ccc(F)cc3)ncn2C2CCNCC2)n1	0.29%	0.48%	0.75%	2.22%	4.51%	2.34%	8.03%	1.25%	-0.04%	0.99%	0.65%	0.76%	4.08%	-0.02%	-0.27%	2.08%	3.17%	5.89%	-0.14%	6.12%
CCC(=O)Nc1ccc(C)c(-c2ccc(C(=O)NCC3CC3)cc2)c1	4.34%	1.85%	2.57%	6.56%	6.12%	2.49%	5.47%	3.28%	4.44%	0.82%	2.33%	-0.94%	3.59%	-1.79%	-2.2%	1.95%	4.02%	6.75%	8.5%	6.82%
CCN(CC)Cc1ccc(Nc2nccc(-c3cnn4ncccc34)n2)cc1	8.18%	1.64%	4.24%	-1.99%	-1.76%	-0.85%	-1.39%	1.51%	1.54%	0.54%	1.33%	0.05%	4.64%	-3.31%	-5.2%	-1.76%	0.69%	6.79%	15.2%	8.25%
O=C(Nc1n[nH]c2cc(-c3cc(F)ccc3F)ccc12)C1CC1	2.29%	2.61%	4.77%	1.18%	2.02%	1.19%	3.64%	2.35%	-0.56%	0.87%	1.25%	3.1%	2.41%	-2.28%	-0.08%	1.66%	4.19%	5.23%	3.94%	6.32%
NC(=O)c1cc(-c2ccc(F)cc2)cc(-c2ccncc2)c1N	5.4%	1.42%	2.13%	-0.24%	5.03%	5.96%	7.27%	4.19%	7.37%	1.23%	3.83%	0.39%	-0.62%	0.4%	3.67%	4.53%	2.83%	10.1%	12.7%	5.78%
